Reference: a collection of fitness landscapes (doi:10.1016/j.celrep.2020.107928)
Whole data set: some 81,000 sequences, median “one-hybrid fitness for binding NBS DNA” near -0.1, cut for the highest 2% near 0.36. The full list was thinned out, with the highest values kept by preference.

B1: Caulobacter ParB omega fusion; a variant is named by its letters at X, in order, B8GW30 (parent)
chain: MESVVVGEPGMSEGRRGLGRGLSALLGEVDAAPAQAPGEQLGGSREAPIEILQRNPDQPRRTFREEDLEDLSNSIREKGVLQPILVRPSPDTAGEYQIVAGERAWRAAQRAGLKTVPIMVRELDDLAVLEIGIIENVQRADLNVLEEALSYKVLMEKFERTQENIAQTIGKSXSHVANXMRLLXLPDEVQSYLVSGELTAXHARAIAAAADPVALAKQIIEGGLSVRETEALARKAPNLSAGKSKGGRPPRVKDTDTQALESDLSSVLGLDVSIDHRGSTGTLTITYATLEQLDDLCNRLTRGI

Variants of: B1
Test: one-hybrid fitness for binding NBS DNA (the Noc-binding site; scaled: cognate 1, non-cognate 0); higher = stronger binding
Conditions: with NBS DNA site
Procedure, shortened: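 Pre- and post-selection plasmids were Illumina-sequenced, three replicate libraries were pooled, and any variant with under 10 reads was removed. The libraries were Caulobacter ParB with four specificity codons randomised, selected in E. coli USO through a HIS3 reporter whose site is 19 bp from the promoter. Cells grew 48 hours at 37°C on M9 without histidine, with 0.1 mM IPTG and 5 mM 3-AT. Fitness is the log change in variant-to-wild-type read ratio, rescaled against cognate and non-cognate.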

Variant | one-hybrid fitness for binding NBS DNA
DKMS | ≤ 0.2
HKVM | ≤ 0.2
VYHT | ≤ 0.2
KGST | ≤ 0.2
WSCT | ≤ 0.2
QKAK | ≤ 0.2
QKAH | ≤ 0.2
QKFH | ≤ 0.2
QKFR | 0.435
QKAR | 0.606
QKFP | ≤ 0.2
GQKR | 0.201
SYQK | ≤ 0.2
QPDR | ≤ 0.2
QSNP | ≤ 0.2
QDDR | ≤ 0.2
QSDR | 0.317
QCDR | 0.402
QINR | 0.479
QINN | ≤ 0.2
QHNR | 0.618
QIDR | 0.234
QHNP | ≤ 0.2
QSNR | 0.62
QHDR | 0.336

Variant | one-hybrid fitness for binding NBS DNA
PRGP | ≤ 0.2
QFNR | 0.268
QANR | 0.583
QLNR | 0.551
QADR | 0.314
QLDR | 0.295
QCNR | 0.751
QPNR | 0.236
QANN | ≤ 0.2
QLND | ≤ 0.2
NTLI | ≤ 0.2
VIMF | ≤ 0.2
LAGN | ≤ 0.2
EMRR | 0.21
ADQR | ≤ 0.2
FNIT | ≤ 0.2
RPMM | ≤ 0.2
GCIC | ≤ 0.2
DTRR | 0.303
QTDR | 0.483
QTDP | ≤ 0.2
QTNG | 0.286
QTYR | 0.691
QTNR | 0.936
NTRR | 0.235

Variant | one-hybrid fitness for binding NBS DNA
QTRR | 1.15
QTNK | 0.304
PSTM | ≤ 0.2
IDSK | ≤ 0.2
HNGW | ≤ 0.2
VPAW | ≤ 0.2
YCQT | ≤ 0.2
TPGL | ≤ 0.2
LPPV | ≤ 0.2
HSKL | ≤ 0.2
IRDT | ≤ 0.2
CCKT | ≤ 0.2
IRKS | 0.37
IRNT | 0.451
IRVT | ≤ 0.2
ISKT | ≤ 0.2
CRKT | 0.365
IRKD | ≤ 0.2
IRKT | 0.471
CRVT | ≤ 0.2
ICKS | ≤ 0.2
ISNT | ≤ 0.2
NWRM | ≤ 0.2
VPHA | ≤ 0.2
QWQG | ≤ 0.2

Variant | one-hybrid fitness for binding NBS DNA
FVWR | ≤ 0.2
DGRN | ≤ 0.2
NANS | ≤ 0.2
VHVA | ≤ 0.2
KSLV | ≤ 0.2
HSRL | ≤ 0.2
ISKR | 0.243
ICRT | ≤ 0.2
IRYT | ≤ 0.2
ICKR | 0.273
IRRR | 0.601
ICRR | 0.291
IRYR | 0.226
IRDR | ≤ 0.2
IRNR | 0.422
IRRT | 0.423
IRKR | 0.67
ICNR | ≤ 0.2
HAYM | ≤ 0.2
CMSN | ≤ 0.2
ARHS | ≤ 0.2
TQNT | ≤ 0.2
TSWF | ≤ 0.2
VQPL | ≤ 0.2
RWGG | ≤ 0.2

Variant | one-hybrid fitness for binding NBS DNA
MFWL | ≤ 0.2
RIRE | ≤ 0.2
TLNG | ≤ 0.2
DAAP | ≤ 0.2
GRNT | ≤ 0.2
VFAC | ≤ 0.2
QMYA | 0.267
QARA | 0.519
QMDA | ≤ 0.2
QAYA | 0.249
QHYA | 0.291
QCRA | 0.658
QHDA | ≤ 0.2
QPRA | ≤ 0.2
QADA | ≤ 0.2
QHRA | 0.533
QMRA | 0.569
QCYA | 0.328
QTEQ | ≤ 0.2
PTMF | ≤ 0.2
HNHR | ≤ 0.2
PCGG | ≤ 0.2
TWLL | ≤ 0.2
LKVE | ≤ 0.2
PCRQ | ≤ 0.2

Variant | one-hybrid fitness for binding NBS DNA
SSRV | ≤ 0.2
HLTD | ≤ 0.2
QIYA | ≤ 0.2
QLYA | ≤ 0.2
QIAA | ≤ 0.2
QSYA | 0.208
QLDA | ≤ 0.2
QIRA | 0.386
QKYA | 0.249
QSDA | ≤ 0.2
QLRA | 0.479
QSRA | 0.516
QKRA | 0.539
QKFA | ≤ 0.2
MCAS | ≤ 0.2
PTRY | ≤ 0.2
CVKD | ≤ 0.2
PVDC | ≤ 0.2
YENN | ≤ 0.2
QHSL | ≤ 0.2
RRDG | ≤ 0.2
RRRM | 0.651
RRVS | 0.605
RRVD | ≤ 0.2
RRVM | 0.206

Variant | one-hybrid fitness for binding NBS DNA
RCVS | 0.335
RRRG | 0.497
RRYM | 0.296
RCKM | 0.238
RRKM | 0.647
RCRM | 0.231
RRYG | 0.331
HRIT | ≤ 0.2
SNQT | ≤ 0.2
TVTC | ≤ 0.2
GVCG | ≤ 0.2
MMPN | ≤ 0.2
MEVE | ≤ 0.2
LLMQ | ≤ 0.2
CKKG | ≤ 0.2
RRYP | ≤ 0.2
RRKD | 0.226
RCKN | 0.27
RRVN | 0.238
RRVP | ≤ 0.2
RRKP | 0.379
RRKS | 0.68
RRKE | 0.214
RRKN | 0.646
RRRF | 0.442

Variant | one-hybrid fitness for binding NBS DNA
RRDF | ≤ 0.2
RRYF | ≤ 0.2
TKMW | ≤ 0.2
MWVR | ≤ 0.2
CLAT | ≤ 0.2
TSDV | ≤ 0.2
AMPA | ≤ 0.2
PHPV | ≤ 0.2
QICI | ≤ 0.2
IYNQ | ≤ 0.2
TYVC | ≤ 0.2
YDYM | ≤ 0.2
LLAR | ≤ 0.2
RSKY | 0.29
RCKF | ≤ 0.2
RRVH | 0.321
RRKL | 0.259
RRKY | 0.79
RRKF | 0.484
RCKK | 0.248
RRVK | ≤ 0.2
RRVY | 0.301
RRVF | ≤ 0.2
RRKK | 0.438
RRKH | 0.798
